# In PubChem BioAssay (NCI):
# Compounds without any hit were thinned out: in the full panel of roughly 83,000, 20% have a hit.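 Percent growth is the endpoint: 0 to 100 indicates growth inhibition (40 means 60% inhibition), 0 means no net growth, and negative values indicate cell death.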 Unmarked numbers belong to inactive results. Calls of active or inactive are those of the source. Rule for the calls: active = growth percent below 10; inactive = the rest.
# Legend:
# Assay in all cases: NCI-60 one-dose screen, 48 h (100 = growth as untreated, 0 = no growth, -100 = all killed)
# Details in all cases: 10 µM unless noted
# SK-MEL-2 melanoma = test system: SK-MEL-2 melanoma
# EKVX NSCLC = test system: EKVX NSCLC
# SN12C renal = test system: SN12C renal
# UO-31 renal = test system: UO-31 renal
# TK-10 renal = test system: TK-10 renal
# ACHN renal = test system: ACHN renal
# CAKI-1 renal = test system: CAKI-1 renal
# A498 renal = test system: A498 renal
# CCRF-CEM leukemia = test system: CCRF-CEM leukemia
# MOLT-4 leukemia = test system: MOLT-4 leukemia
Compound,growth (SK-MEL-2 melanoma),growth (EKVX NSCLC),growth (SN12C renal),growth (UO-31 renal),growth (TK-10 renal),growth (ACHN renal),growth (CAKI-1 renal),growth (A498 renal),growth (CCRF-CEM leukemia),growth (MOLT-4 leukemia)
C=C1C(=O)O[C@H]2[C@H]1CC/C(COC(=O)/C=C/C(=O)NCc1ccc(Cn3c(=O)sn(-c4ccccc4)c3=O)cc1)=C\CC[C@@]1(C)O[C@@H]21,-13.6% (active),52.3%,-43.7% (active),17.9%,-38.6% (active),-47.3% (active),35.5%,97.1%,-30.6% (active),-27.7% (active)
Cc1nc(Nc2ccc(S(=O)(=O)Nc3cc(C)on3)cc2)c2ccccc2n1,102%,90%,102%,84.2%,99.7%,107%,90.7%,94.3%,103%,104%
Cc1nc(Nc2ccc(NC(=S)Nc3ccccc3)cc2)nc2nc(Nc3ccc(S(=O)(=O)O)cc3)[nH]c(=O)c12,104%,111%,109%,78.9%,125%,128%,82.5%,158%,84.5%,89.7%
O[C@H]1CO[C@H]2[C@@H]1OC[C@@H]2Oc1ccc(Nc2nc(Nc3ccc(F)c(Cl)c3)ncc2F)cc1Cl,113%,92.2%,97%,88%,105%,105%,93.5%,94.4%,103%,103%
CSc1nc(N)c(CNC(C)c2ccccc2)c(=O)n1C (stereo not given),98.9%,100%,101%,80.5%,120%,97.9%,107%,102%,106%,93.1%
C=C(C=O)C1CCC2(C(=O)O)CCC3(C)C(CCC4C5(C)CCC(O)C(C)(C)C5CCC43C)C12 (stereo not given),30.1%,41.9%,21.5%,-69.3% (active),50.5%,-65.4% (active),-27.6% (active),55.2%,6.48% (active),10.4%
COc1ccc(/C(C)=C(\c2ccc(Cl)cc2)c2ccc(OCCN3CCCCC3)cc2)cc1F,64.1%,47.7%,47.4%,11.6%,68.7%,59.2%,17.8%,76%,31%,23.8%
N#Cc1c(NC(=O)c2cccc(C(F)(F)F)c2)sc2c1CCC(=O)C2,-0.134% (active),14.7%,4.55% (active),-100% (active),-5.21% (active),-93.8% (active),-85.3% (active),94.6%,6.89% (active),3.86% (active)
CSc1ccc(Cl)c(C(=O)Nc2sccc2C(N)=O)c1,92.7%,108%,93.6%,80.6%,158%,102%,112%,94.2%,94.1%,125%
COc1ccc(-c2nc3sccn3c2/C=C/C(=O)c2c[nH]c3ccccc23)cc1,90.9%,58.3%,71.7%,82.7%,73%,40.6%,49.6%,68.2%,90.9%,-5.59% (active)
Cc1nc2ccccc2c(/C=C/c2ccc(Cl)cc2)c1C(=O)/C=C/c1ccc(Cl)cc1,-13.6% (active),-11.9% (active),-61.6% (active),-86.2% (active),-6.59% (active),-90.3% (active),-33.8% (active),-75.5% (active),7.4% (active),5.06% (active)
CCOc1cc(C2C(Cl)C(=O)N2n2cnnc2)ccc1O (stereo not given),100%,109%,98.6%,86%,99.1%,96.7%,85.3%,101%,93.6%,100%
C#CC[C@H](N)C(=O)O,110% [20 µM],106% [20 µM],98.2% [20 µM],86.1% [20 µM],87.7% [20 µM],107% [20 µM],91.1% [20 µM],105% [20 µM],98.6% [20 µM],102% [20 µM]
COc1ccc(-c2nc3ncccn3c2/C=C/C(=O)c2cc(OC)c(OC)c(OC)c2)cc1,0.675% (active),1.1% (active),15.7%,17%,15.5%,20.4%,-3.66% (active),-20.5% (active),1.32% (active),4.3% (active)
NC(=O)c1c(NC(=O)c2ccc(C(F)(F)F)cc2Cl)sc2c1CCC(=O)C2,-11.1% (active),-9.99% (active),-5.19% (active),-100% (active),6.29% (active),-91.1% (active),-82.2% (active),61.9%,-1.78% (active),-12.9% (active)
COc1ccc(-c2c(N)n[nH]c2-c2ccccc2O)cc1OC,88.2%,92.4%,104%,62.6%,98.5%,102%,21.6%,118%,81.8%,97%
CC(=O)c1ccc2c(c1)CCN2,104%,117%,96.7%,94.2%,98.1%,100%,111%,117%,94.9%,94.2%
CCOC(=O)Cc1csc2nc(-c3ccccc3)nn12,114%,105%,106%,97%,126%,99.7%,111%,90.4%,103%,111%
CN(C)CCC(O)(Cc1ccccc1)c1ccccc1 (stereo not given),100%,99.5%,105%,87.8%,93.8%,101%,83.6%,185%,112%,102%
COc1ccc(-c2cn(-c3cccc(C(=O)/C=C/c4cc(OC)c(OC)c(OC)c4)c3)c(=O)[nH]2)cc1,-21.5% (active),6.73% (active),9.79% (active),-33.9% (active),60.8%,-49.9% (active),-12.1% (active),62.8%,6.11% (active),3.77% (active)
CCCCC1COc2cccc3c(SCC(=O)N(C)c4cccc(Cl)c4)cc[n+]1c23 (stereo not given),105%,113%,94.4%,90.7%,110%,101%,102%,106%,105%,109%
CC(C)(C)Nc1c(-c2c3ccccc3cc3ccccc23)nc2ccccn12,77.1%,70.1%,82.3%,49.8%,76%,77.8%,50.1%,88.2%,61.7%,45.5%
O=C(/C=C/c1ccccc1)c1ccc2ccccc2c1,98.4%,86.7%,99.7%,73.9%,44.4%,16.2%,83.9%,93.5%,23%,74.5%
COc1ccc(/C=C2\COc3ccc(O)cc3C2=O)cc1OC,97.1%,96.3%,59.3%,66.6%,93.1%,73%,62.3%,90.6%,3.05% (active),48%
O=C(Nc1ccccc1)c1sc(-c2cccc(C(F)(F)F)c2)cc1O,33.4%,81.5%,83.7%,77.6%,96.5%,79.5%,74.6%,51.2%,87.4%,87.7%
COc1cc(C2C=C(c3cccc(NC(C)=O)c3)Nc3ncnn32)cc(OC)c1OC (stereo not given),64.9%,37.2%,32.9%,59.6%,4.84% (active),52.8%,-10.6% (active),1.13% (active),11.5%,9.75% (active)
CN(C)CCn1cc(-c2ccc3c(Nc4ccc(CC(=O)Nc5cccc(F)c5)cc4)ncnc3c2)cn1,37.2% [30 µM],-34.7% [30 µM] (active),-91.4% [30 µM] (active),-60% [30 µM] (active),-58.5% [30 µM] (active),-51.7% [30 µM] (active),-15.8% [30 µM] (active),59.5% [30 µM],-19.3% [30 µM] (active),-30.6% [30 µM] (active)
